Reference: PubChem BioAssay (NCATS)
Records with an inconclusive call do not appear. A call without a number means that no potency is given here. Calls of active or inactive are those of the source. Calls come from the whole dose curve; as a rule, active = well fitted inhibition curve with a large enough effect; inconclusive = small, poorly fitted or top-dose-only effect; inactive = flat fitted curve, though single readings scatter.

Molecular target: Ubiquitin carboxyl-terminal hydrolase 1 (Homo sapiens) (UniProt O94782)
Assay: Inhibitors of USP1/UAF1: Pilot qHTS (AID 504865); note: nearly all actives have a fitted effect of over 35% in size
Settings: purified USP1/UAF1, Ub-rhodamine cleavage fluorescence; series mostly up to 114 µM
In short: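 Deubiquitinase activity followed as kinetic rhodamine fluorescence release from 150 nM Ub-Rho. 1 nM USP1/UAF1 with compound, after 15 min room-temperature preincubation, in HEPES pH 7.8 buffer containing TCEP, EDTA, BSA and Tween-20.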
Potency is the fitted concentration of half-maximal effect.

Chain of Ubiquitin carboxyl-terminal hydrolase 1 (Homo sapiens) (O94782 whole entry, looked up): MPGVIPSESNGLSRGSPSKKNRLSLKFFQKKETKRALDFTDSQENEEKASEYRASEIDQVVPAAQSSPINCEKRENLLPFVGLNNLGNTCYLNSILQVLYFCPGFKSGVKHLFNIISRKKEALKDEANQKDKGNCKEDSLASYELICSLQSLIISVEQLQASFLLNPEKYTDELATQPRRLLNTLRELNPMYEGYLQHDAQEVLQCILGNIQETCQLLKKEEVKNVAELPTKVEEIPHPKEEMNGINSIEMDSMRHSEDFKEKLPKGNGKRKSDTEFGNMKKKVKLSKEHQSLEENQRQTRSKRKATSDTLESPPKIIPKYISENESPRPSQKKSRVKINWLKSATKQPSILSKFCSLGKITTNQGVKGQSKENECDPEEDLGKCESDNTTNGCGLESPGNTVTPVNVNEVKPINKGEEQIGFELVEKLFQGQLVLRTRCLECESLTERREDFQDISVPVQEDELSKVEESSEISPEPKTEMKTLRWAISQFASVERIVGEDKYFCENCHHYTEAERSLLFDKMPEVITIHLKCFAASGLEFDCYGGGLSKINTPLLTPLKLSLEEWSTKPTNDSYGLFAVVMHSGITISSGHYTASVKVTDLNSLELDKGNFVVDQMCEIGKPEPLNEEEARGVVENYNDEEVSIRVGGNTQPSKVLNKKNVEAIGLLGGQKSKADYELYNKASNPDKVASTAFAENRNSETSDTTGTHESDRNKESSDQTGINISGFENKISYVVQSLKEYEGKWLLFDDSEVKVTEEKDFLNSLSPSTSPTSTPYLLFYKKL

| SMILES | Potency |
| --- | --- |
| O=C(O)c1cccnc1 | inactive |
| COC(=O)Nc1nc2ccc(S(=O)c3ccccc3)cc2[nH]1 (stereo unspecified) | inactive |
| CCOCC(O)COc1ccc(NC(=O)CC[S+](C)C)cc1 (stereo unspecified) | inactive |
| CCCc1nc(C)c2c(=O)[nH]c(-c3cc(S(=O)(=O)N4CCN(CC)CC4)ccc3OCC)nn12 | inactive |
| N[C@@H](C(=O)N[C@@H]1C(=O)N2C(C(=O)O)=C(Cl)CS[C@H]12)c1ccccc1 | inactive |
| CCCN[C@H]1CCc2nc(N)sc2C1 | inactive |
| CCn1cc(C(=O)O)c(=O)c2cc(F)c(N3CCNCC3)nc21 | inactive |
| CN1CCN(c2c(F)cc3c(=O)c(C(=O)O)cn4c3c2OCN4C)CC1 | inactive |
| COc1ccc(C(=O)CC(=O)c2ccc(C(C)(C)C)cc2)cc1 | inactive |
| CC(C)(C#N)c1cc(Cn2cncn2)cc(C(C)(C)C#N)c1 | inactive |
| COC(=O)Nc1nc2ccc(Sc3ccccc3)cc2[nH]1 | inactive |
| CNCC[C@H](Oc1cccc2ccccc12)c1cccs1 | inactive |
| CN1CCCC(n2nc(Cc3ccc(Cl)cc3)c3ccccc3c2=O)CC1 (stereo unspecified) | inactive |
| Oc1c(Cl)cc(Cl)c2cccnc12 | inactive |
| COc1cc2c(Nc3ccc(Br)cc3F)ncnc2cc1OCC1CCN(C)CC1 | inactive |
| O=S(=O)(O)CCS | inactive |

| SMILES | Potency |
| --- | --- |
| Cn1nnc2c(C(N)=O)ncn2c1=O | inactive |
| CCOC(=O)[C@H](CCc1ccccc1)N[C@H]1CS[C@H](c2cccs2)CN(CC(=O)O)C1=O | inactive |
| CCCCOc1ccc(CC(=O)NO)cc1 | inactive |
| CC(C)(Sc1cc(C(C)(C)C)c(O)c(C(C)(C)C)c1)Sc1cc(C(C)(C)C)c(O)c(C(C)(C)C)c1 | inactive |
| Cc1cccc(Nc2ccncc2S(=O)(=O)NC(=O)NC(C)C)c1 | inactive |
| COc1nc(N)nc2c1ncn2[C@@H]1O[C@H](CO)[C@@H](O)[C@@H]1O | 22.4 µM (active) |
| CN(Cc1cc(Br)cc(Br)c1N)C1CCCCC1 | inactive |
| O=P(O)(O)C(O)(Cc1cccnc1)P(=O)(O)O | inactive |
| CN(C)CCc1c[nH]c2ccc(CS(=O)(=O)N3CCCC3)cc12 | inactive |
| O=c1cc(O)c(Cl)c[nH]1 | inactive |
| Nc1ccc(S(=O)(=O)Nc2ccccn2)cc1 | inactive |
| Nc1[nH]c(=O)ncc1F | inactive |
| Nc1nc(N)nc(-c2cc(Cl)ccc2Cl)n1 | inactive |
| COc1cnc(NS(=O)(=O)c2ccc(N)cc2)nc1 | inactive |
| COc1ccc2c(c1)c(CC(=O)OCC(=O)O)c(C)n2C(=O)c1ccc(Cl)cc1 | inactive |
